From ChEMBL document CHEMBL3988442, “University of Dundee, Small-Polar-MMV Screening Library” (2021)
Several values for one entry are separate records, joined by “and”; a condition that tells them apart may be missing. Identical values can stand only once. Among all 34,000 compounds or so, about 290 (0.85%) showed an effect of 50% or more. Many of the other results were omitted from the sample, so strong results are more common in it than they were.

System: Plasmodium falciparum
Assay: Plasmodium falciparum sporozoite viability assay
Format: functional, organism-based
Set-up: scale not given: in the data most compounds retested in dose-response had high values

Row | SMILES | Percent Effect | Percent Effect (10 mM as filed; unlikely as a test dose)
1 | CCn1cnnc1CNC(=O)N1CCC(CN2CCCCCC2)CC1 | 4.778% | –
2 | COc1ccccc1OCCNC(=O)CN1CCc2cncnc2C1 | -7.271% | –
3 | CCC(CC)c1nnc(NC(=O)N2CCC(C(N)=O)CC2)s1 | – | -8.76% and -13.24%
4 | COCCn1cc(CC(=O)Nc2nc3c(s2)CCC3)c2ccccc21 | – | 1.19% and -4.41% and -3.323%
5 | CC(C(=O)Nc1ccnn1C(C)C)N1CCN(Cc2ccccc2)CC1 (centres undefined) | -6.509% | –
6 | Cc1ccc(Nc2nccc(C3CCCN(CC(=O)N(C)C)C3)n2)nc1 (centres undefined) | – | 76.43% and 66.32% and 68.98%
7 | COc1cccc(CN2CCCCCC2c2cccc(C)c2)c1O (centres undefined) | – | 44.13% and 43.49% and 59.81%
8 | Cc1nc(-c2nc(C(=O)N(C)C)c3ccccn23)cn1C(C)C | – | 38.79% and 23.46% and 42.96%
9 | CC(C)c1ncc2c(n1)CN(Cc1nc(-c3ccoc3)no1)CC2 | – | 11.99% and 7.268% and 10.61%
10 | O=C(NC1=NCCCN1c1ccc(Cl)cc1)c1cccc(Cl)c1 | – | -9.725% and -15.1% and -5.453%
11 | Cc1cccc2sc(NC(=O)CN3CCCC(O)(CO)C3)nc12 (centres undefined) | – | -25.02% and -31.47%
12 | COc1ccc2cc(C3CN(C(=O)N(C)C)CCO3)ccc2c1 (centres undefined) | – | 102.8% and 105.3% and 102%
13 | Cc1cccc(-c2noc(CN3CC(n4cc(C)cn4)C3)n2)c1 | -1.145% | –
14 | CC(C)(C)n1ncc2c(=O)n(CC(=O)NCCc3ccccc3)cnc21 | – | -2.076% and -3.898%
15 | c1cncc(CN2CCCC3(COCCN(c4cncnc4)C3)C2)c1 (centres undefined) | -1.976% | –
16 | CC(C)(C)n1ncc2c(=O)n(CC(=O)NCc3ccccc3)cnc21 | – | 92.95% and 84.04%
17 | Cc1ccnc(NC(=O)c2cnc(C3CCCNC3)cn2)c1 (centres undefined) | – | 70.96% and 81.72% and 59.47%
18 | CC(C)c1noc(C(C)Nc2nccc(CCC(F)(F)F)n2)n1 (centres undefined) | – | 1.671% and -0.3266%
19 | COc1ccccc1CN(Cc1nc(CC(C)C)no1)C1CC1 | -1.432% | –
20 | COc1ccccc1CNC(Cc1cccs1)c1nc(C)cs1.Cl (centres undefined) | -2.216% | –

Row | SMILES | Percent Effect | Percent Effect (10 mM as filed; unlikely as a test dose)
21 | Cc1oncc1C(=O)N1CC[C@H]2[C@@H]1CCC(=O)N2CC1CCOCC1 | 5.199% | –
22 | CC(C)N1CCO[C@@H]2CN(C(=O)NCc3ccccc3)CC[C@@H]2C1.O=C(O)C(F)(F)F | 8.185% | –
23 | O=C(c1ccc[nH]1)N1C[C@H]2CN(Cc3cccc(F)c3)C(=O)[C@H]2C1 | 12.11% | –
24 | COc1ccc(NC(=O)c2ccc(CN3CC[C@H](O)C3)cc2)c(OC)n1 | – | -15.85% and -8.926%
25 | Cl.c1cc(OCc2ccc3c(c2)OCO3)ccc1CNC1CC1 | – | 33.09% and 60.95% and 82.86%
26 | CCC(CC)c1nnc(NC(=O)N2CCCC(NC(C)=O)C2)s1 (centres undefined) | – | 78.77% and 70.93%
27 | COc1ccc(CC(=O)N2CCCC2Cn2cc(C)cn2)cc1OC (centres undefined) | – | 8.878% and 3.897% and 0.6031%
28 | CC(=O)Nc1nc(C(=O)N2CCCC(n3cncn3)C2)cs1 (centres undefined) | – | 82.11% and 81.18% and 79.89%
29 | Cc1ccc(Sc2ccc(N3CCCC(C(=O)O)C3)nn2)cc1 (centres undefined) | – | 24.7% and 21.38%
30 | CN(C)CCNC(=O)c1cc(-c2cnc(N(C)C)nc2)cn1CC1CC1 | 2.417% | –
31 | Cc1nc(CN2CCC3(CC2)NC(=O)CC3c2cccnc2)cs1 (centres undefined) | -8.123% | –
32 | COCCC(=O)N[C@H]1CN(c2nc(C)c3c(n2)CCCC3)C[C@@H]1C1CC1 | – | 37.56% and 25.17%
33 | CC(C)(C)c1ncc(C(=O)NCCSc2ccccn2)c(O)n1 | – | 98% and 98.19%
34 | Cc1cncc(NC(=O)c2ccc(CN3CC[C@H](O)C3)cc2)c1 | – | 88.45% and 79.14%
35 | CCOC[C@@H]1CC[C@H]2[C@H](CCN2C(=O)c2cnccn2)O1 | -3.07% | –
36 | CNC(=O)c1cn[nH]c1C1CCCN1C(=O)c1cccnc1 (centres undefined) | 6.523% | –
37 | Cc1cc2nc(SCC(=O)N3CCCCC3)n(C)c(=O)c2[nH]1 | 16.8% | –
38 | Cn1cncc1CN1CCC(O)(Cn2nc(-c3cccs3)oc2=O)CC1.O=C(O)CC(O)(CC(=O)O)C(=O)O | -17.63% | –
39 | CC(NC(=O)c1cc(N2CCNC2=O)ccc1F)c1ccc(F)cc1 (centres undefined) | – | -9.982% and -2.184%
40 | NC(=O)CN1CCC2(CC1)CC(=O)c1ccc3ccccc3c1O2 | – | 14.56% and 23.77% and 28.36%

Row | SMILES | Percent Effect | Percent Effect (10 mM as filed; unlikely as a test dose)
41 | CCc1ncc(CN(C)C2CCN(C(C)C)CC2)cn1.O=C(O)CC(O)(CC(=O)O)C(=O)O | 7.243% | –
42 | COc1cccc(O[C@H]2CCN(c3nc(C)cc(C)n3)CC[C@@H]2O)c1 | 11.61% | –
43 | CN(CC(=O)NCc1ccco1)Cc1nc2c(s1)CCCC2 | – | 18.7% and 19.42%
44 | CCOC(=O)C1CCN(C(=O)c2cnn(-c3ccc(C)cc3)c2N)CC1 | -31.22% | –
45 | COCc1noc(-c2ccc(N3CCCCC3COC)nc2)n1 (centres undefined) | – | 46.38% and 65.96% and 53.91%
46 | Cc1ccc(CNC2CCCc3c2cnn3C)s1.Cl (centres undefined) | – | -10.87% and -25.98% and -25.69%
47 | c1cc(CN2CCCC(c3nnc(-c4cnccn4)o3)C2)ccn1 (centres undefined) | 8.33% | –
48 | CC(=O)Nc1nc(C(=O)N2CCC(Nc3cccnn3)CC2)cs1 | -14.59% | –
49 | Cc1ccsc1CNC(=O)c1ccc(N2CCNC2=O)cc1 | -9.9% | –
50 | COc1ccc2c(c1)[C@@H](CCNC(C)=O)CC(C)(C)O2 | 3.641% | –
51 | NC(=O)Cn1c(CO)cnc1SCC(=O)NCc1ccccc1Cl | – | -15.15% and -22%
52 | O=C(c1ccc(-c2cccc3c2CCNC3)o1)N1CCCCC1 | -26% | –
53 | Cc1cc(N2CCC3(CCCN(CCO)C3=O)C2)nc2cc(Cl)ccc12 (centres undefined) | -0.3581% | –
54 | Cc1cccc(CN2C[C@@H]3CN(C(=O)C4CC=CC4)C[C@@H]3C2=O)n1 | -3.24% | –
55 | Cc1cnn(CC2CCCN2Cc2nc(N)c3ccccc3n2)c1 (centres undefined) | – | 22.63% and 18.94% and 34.15%
56 | Cn1ncc(NCc2cccc(F)c2)c(Cl)c1=O | 2.958% | –
57 | CN(C)c1nc2c(c(=O)[nH]1)Cc1ccccc1OC2 | – | 9.66% and 16.82%
58 | CCC(=O)NC1CCCN(C(=O)Nc2cccc(COC(C)C)c2)C1 (centres undefined) | 3.429% | –
59 | Cc1cc(CN2CCC3(CC2)C(=O)NCCN3CC2CC2)oc1C | -0.5945% | –
